PMC7862700, “An all-to-all approach to the identification of sequence-specific readers for epigenetic DNA modifications on cytosine”

How the values were obtained:
Assay in all cases: DAPPL (digital affinity profiling via proximity ligation, sequencing); 10 mM Tris-HCl pH 7.5, 50 mM NaCl, 1 mM DTT, 4% glycerol, room temperature, 30 min; GST-TFs on glutathione beads, 16-mer random dsDNA library, 0.1% formaldehyde crosslink after washing; high values mean tight binding
Conditions in all cases: protein: recombinant; tags: N-terminal GST; dsDNA, one strand shown
[1] = target: T1, ELK1 (Homo sapiens, UniProt P19419 1-428)
T1 sequence: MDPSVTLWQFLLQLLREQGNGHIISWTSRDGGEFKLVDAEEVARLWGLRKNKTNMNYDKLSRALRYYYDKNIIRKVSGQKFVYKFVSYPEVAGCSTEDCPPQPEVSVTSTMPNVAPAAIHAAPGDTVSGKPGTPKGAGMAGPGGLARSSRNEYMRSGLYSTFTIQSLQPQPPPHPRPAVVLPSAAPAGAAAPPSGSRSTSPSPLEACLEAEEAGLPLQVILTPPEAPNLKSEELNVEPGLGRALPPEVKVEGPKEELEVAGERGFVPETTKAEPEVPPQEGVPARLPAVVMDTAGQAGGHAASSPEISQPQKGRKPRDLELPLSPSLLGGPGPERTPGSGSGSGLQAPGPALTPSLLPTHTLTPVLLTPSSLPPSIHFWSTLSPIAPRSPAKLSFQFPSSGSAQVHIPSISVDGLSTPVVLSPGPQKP
In short: (§1)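 Binding signal is defined as a hexamer's read frequency for one factor over its frequency for the tag-only sample. To obtain reads, GST-fused human transcription factors were expressed in yeast, captured on glutathione beads, barcoded with DNA and pooled with that sample. Pools met 200 nmole of a 16-mer random double-stranded DNA library in Tris/NaCl/DTT/glycerol buffer for 30 min at room temperature before washing, 0.1% formaldehyde crosslinking, proximity ligation (BsaI/T4 ligase, 1 h, 37 °C), PCR and Illumina NextSeq500 sequencing.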

[2] = target: T2, ERG (Homo sapiens, UniProt P11308 1-479)
T2 sequence: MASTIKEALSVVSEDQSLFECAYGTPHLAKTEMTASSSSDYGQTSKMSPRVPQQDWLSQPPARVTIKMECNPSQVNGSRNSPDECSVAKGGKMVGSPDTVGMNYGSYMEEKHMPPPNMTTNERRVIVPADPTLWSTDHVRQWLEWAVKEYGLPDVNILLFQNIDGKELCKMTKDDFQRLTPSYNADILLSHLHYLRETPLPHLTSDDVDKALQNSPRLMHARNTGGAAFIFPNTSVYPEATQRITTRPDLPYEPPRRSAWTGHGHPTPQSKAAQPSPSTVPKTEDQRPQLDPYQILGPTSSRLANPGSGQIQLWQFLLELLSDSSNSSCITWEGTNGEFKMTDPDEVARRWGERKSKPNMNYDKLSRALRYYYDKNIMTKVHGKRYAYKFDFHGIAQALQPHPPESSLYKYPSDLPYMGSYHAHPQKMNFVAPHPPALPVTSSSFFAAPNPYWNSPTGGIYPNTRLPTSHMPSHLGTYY
In short: as §1

[3] = target: ELF1 (Homo sapiens, UniProt P32519 1-619)
In short: as §1

[4] = target: T3, EHF (Homo sapiens, UniProt Q9NZC4 1-300)
T3 sequence: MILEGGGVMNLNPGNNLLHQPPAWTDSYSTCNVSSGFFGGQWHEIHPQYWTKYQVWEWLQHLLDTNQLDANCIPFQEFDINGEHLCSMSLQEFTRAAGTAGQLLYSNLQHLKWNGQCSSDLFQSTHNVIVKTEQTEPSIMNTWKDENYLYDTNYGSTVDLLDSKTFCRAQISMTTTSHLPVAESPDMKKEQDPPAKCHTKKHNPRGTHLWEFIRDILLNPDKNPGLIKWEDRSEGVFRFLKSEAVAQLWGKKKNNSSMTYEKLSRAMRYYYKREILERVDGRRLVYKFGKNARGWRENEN
In short: as §1

[5] = target: SPIB (Homo sapiens, UniProt Q01892 1-262)
In short: as §1

[6] = target: T4, ELK3 (Homo sapiens, UniProt P41970 1-407)
T4 sequence: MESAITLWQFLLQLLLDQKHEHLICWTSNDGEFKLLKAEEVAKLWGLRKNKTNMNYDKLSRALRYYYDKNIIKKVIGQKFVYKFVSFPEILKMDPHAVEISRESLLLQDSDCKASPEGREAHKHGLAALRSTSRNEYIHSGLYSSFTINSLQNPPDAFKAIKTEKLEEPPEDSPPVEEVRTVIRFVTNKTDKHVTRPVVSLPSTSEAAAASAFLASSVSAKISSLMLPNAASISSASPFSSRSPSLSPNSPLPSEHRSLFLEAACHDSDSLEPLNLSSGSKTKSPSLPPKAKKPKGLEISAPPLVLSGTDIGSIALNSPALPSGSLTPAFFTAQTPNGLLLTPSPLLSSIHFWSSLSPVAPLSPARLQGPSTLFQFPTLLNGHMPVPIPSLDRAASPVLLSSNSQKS
In short: as §1

[7] = target: T5, SPIC (Homo sapiens, UniProt Q8N5J4 1-248)
T5 sequence: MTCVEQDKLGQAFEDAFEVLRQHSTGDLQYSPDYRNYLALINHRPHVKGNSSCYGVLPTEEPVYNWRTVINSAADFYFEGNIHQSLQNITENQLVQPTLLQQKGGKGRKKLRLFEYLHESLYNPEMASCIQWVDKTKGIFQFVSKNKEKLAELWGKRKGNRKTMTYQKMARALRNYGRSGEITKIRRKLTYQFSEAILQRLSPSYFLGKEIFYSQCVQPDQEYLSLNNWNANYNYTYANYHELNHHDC
In short: as §1

[8] = target: ELF4 (Homo sapiens, UniProt Q99607 1-663)
In short: as §1

[9] = target: T6, ELK4 (Homo sapiens, UniProt P28324-2 1-405)
T6 sequence: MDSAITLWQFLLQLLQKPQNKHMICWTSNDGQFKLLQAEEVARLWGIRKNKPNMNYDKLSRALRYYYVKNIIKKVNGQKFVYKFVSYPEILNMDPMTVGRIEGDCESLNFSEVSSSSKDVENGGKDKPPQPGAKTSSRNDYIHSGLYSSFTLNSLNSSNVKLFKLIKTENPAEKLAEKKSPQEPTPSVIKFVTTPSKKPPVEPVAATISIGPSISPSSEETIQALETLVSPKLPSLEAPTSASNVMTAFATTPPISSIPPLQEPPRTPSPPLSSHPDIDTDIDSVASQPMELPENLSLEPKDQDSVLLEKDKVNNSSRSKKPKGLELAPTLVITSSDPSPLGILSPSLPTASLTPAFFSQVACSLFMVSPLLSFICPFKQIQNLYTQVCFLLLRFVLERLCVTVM
In short: as §1

[10] = target: T7, ELF3 (Homo sapiens, UniProt P78545 1-371)
T7 sequence: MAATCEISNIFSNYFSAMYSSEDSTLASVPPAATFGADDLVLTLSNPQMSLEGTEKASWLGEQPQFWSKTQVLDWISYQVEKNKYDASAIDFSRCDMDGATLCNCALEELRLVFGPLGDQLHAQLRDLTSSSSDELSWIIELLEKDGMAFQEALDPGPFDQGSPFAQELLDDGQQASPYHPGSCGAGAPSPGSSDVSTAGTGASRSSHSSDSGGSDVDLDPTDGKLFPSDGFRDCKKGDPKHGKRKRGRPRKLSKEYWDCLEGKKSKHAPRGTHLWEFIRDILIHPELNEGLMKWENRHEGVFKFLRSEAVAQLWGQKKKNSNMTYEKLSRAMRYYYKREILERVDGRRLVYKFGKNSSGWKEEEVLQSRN
In short: as §1

[11] = target: ETV1 (Homo sapiens, UniProt P50549 1-477)
In short: as §1

[12] = target: T8, ERF (Homo sapiens, UniProt P50548 1-548)
T8 sequence: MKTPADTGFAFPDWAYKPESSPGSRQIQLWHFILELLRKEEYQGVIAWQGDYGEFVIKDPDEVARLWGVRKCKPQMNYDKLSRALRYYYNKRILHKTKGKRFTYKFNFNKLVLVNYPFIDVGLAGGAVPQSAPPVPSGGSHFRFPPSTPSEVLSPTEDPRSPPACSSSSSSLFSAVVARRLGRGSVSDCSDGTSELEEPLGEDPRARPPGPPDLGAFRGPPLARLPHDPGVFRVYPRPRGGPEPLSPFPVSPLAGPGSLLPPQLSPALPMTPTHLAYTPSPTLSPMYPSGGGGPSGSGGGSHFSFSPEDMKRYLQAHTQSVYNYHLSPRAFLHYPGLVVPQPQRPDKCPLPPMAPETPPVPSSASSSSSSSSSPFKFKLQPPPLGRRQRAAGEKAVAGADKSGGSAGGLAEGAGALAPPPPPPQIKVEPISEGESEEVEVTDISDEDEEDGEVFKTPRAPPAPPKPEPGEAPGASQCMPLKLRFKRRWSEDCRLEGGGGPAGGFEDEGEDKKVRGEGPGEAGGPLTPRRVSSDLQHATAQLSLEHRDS
In short: as §1

[13] = target: T9, ETV3L (Homo sapiens, UniProt Q6ZN32 1-361)
T9 sequence: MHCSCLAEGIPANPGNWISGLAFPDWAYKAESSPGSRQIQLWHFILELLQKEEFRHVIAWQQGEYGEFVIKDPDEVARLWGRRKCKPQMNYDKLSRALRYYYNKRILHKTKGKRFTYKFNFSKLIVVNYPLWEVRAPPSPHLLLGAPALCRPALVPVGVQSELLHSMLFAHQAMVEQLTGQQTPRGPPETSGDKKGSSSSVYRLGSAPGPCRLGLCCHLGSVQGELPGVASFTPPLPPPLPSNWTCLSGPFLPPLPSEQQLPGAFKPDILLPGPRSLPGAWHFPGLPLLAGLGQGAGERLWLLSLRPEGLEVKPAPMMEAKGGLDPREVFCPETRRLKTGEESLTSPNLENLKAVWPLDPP
In short: as §1

[14] = target: T10, ETS2 (Homo sapiens, UniProt P15036 1-469)
T10 sequence: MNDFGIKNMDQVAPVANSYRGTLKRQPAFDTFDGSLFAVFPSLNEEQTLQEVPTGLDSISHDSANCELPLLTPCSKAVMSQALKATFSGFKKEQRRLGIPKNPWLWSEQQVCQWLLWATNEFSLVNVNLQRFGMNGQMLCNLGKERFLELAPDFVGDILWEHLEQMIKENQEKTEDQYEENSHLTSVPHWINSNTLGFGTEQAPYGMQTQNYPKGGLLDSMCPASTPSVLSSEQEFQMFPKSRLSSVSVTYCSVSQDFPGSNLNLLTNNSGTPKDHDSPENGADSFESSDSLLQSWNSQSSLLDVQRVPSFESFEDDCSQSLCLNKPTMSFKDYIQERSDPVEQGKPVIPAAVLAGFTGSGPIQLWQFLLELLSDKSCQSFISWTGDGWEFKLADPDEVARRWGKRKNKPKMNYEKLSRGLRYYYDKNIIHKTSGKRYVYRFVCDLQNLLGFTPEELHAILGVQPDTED
In short: as §1

[15] = target: T11, ETV7 (Homo sapiens, UniProt Q9Y603 1-341)
T11 sequence: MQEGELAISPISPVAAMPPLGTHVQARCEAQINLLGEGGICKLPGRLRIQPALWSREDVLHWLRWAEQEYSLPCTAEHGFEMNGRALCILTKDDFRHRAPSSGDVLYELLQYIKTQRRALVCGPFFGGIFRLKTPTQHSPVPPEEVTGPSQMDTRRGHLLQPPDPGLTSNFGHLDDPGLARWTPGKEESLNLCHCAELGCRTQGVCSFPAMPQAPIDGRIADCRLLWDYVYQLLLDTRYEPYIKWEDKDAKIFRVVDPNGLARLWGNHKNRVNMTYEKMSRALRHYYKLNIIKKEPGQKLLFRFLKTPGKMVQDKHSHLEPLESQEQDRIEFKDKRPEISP
In short: as §1

[16] = target: T12, ETV3 (Homo sapiens, UniProt P41162-2 1-143)
T12 sequence: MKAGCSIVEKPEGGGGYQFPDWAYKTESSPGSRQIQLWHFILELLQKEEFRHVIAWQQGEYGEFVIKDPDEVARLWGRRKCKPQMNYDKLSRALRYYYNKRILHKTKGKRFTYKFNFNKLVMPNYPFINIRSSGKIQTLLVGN
In short: as §1

[17] = target: ETV6 (Homo sapiens, UniProt P41212 1-452)
In short: as §1

ETV6, sequence (P41212 whole entry): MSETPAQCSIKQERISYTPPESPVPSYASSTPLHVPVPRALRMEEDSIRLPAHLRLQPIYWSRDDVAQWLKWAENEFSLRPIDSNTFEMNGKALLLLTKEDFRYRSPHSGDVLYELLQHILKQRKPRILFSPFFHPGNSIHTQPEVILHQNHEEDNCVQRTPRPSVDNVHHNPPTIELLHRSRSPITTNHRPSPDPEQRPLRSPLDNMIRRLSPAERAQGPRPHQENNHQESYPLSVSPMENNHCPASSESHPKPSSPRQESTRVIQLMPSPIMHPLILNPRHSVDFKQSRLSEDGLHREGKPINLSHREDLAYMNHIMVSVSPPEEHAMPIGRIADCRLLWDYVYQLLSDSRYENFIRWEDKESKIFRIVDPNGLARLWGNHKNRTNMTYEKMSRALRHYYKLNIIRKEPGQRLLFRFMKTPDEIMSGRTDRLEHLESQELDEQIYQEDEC
ELF1, sequence (P32519 whole entry): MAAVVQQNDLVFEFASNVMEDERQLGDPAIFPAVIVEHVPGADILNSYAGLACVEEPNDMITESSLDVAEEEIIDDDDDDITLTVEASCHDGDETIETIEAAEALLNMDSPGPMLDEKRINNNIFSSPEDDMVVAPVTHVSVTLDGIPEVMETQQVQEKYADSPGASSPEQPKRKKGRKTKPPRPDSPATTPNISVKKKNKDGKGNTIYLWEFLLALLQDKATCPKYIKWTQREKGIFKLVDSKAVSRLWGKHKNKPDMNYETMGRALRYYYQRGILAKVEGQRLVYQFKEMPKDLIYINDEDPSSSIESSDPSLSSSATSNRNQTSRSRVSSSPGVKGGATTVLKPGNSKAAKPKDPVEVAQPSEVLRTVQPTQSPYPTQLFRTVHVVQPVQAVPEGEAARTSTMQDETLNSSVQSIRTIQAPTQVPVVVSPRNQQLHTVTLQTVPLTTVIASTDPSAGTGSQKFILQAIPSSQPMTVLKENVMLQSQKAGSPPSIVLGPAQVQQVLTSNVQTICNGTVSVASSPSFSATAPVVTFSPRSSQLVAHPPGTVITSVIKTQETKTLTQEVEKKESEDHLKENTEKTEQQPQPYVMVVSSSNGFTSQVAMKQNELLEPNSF
ETV1, sequence (P50549 whole entry): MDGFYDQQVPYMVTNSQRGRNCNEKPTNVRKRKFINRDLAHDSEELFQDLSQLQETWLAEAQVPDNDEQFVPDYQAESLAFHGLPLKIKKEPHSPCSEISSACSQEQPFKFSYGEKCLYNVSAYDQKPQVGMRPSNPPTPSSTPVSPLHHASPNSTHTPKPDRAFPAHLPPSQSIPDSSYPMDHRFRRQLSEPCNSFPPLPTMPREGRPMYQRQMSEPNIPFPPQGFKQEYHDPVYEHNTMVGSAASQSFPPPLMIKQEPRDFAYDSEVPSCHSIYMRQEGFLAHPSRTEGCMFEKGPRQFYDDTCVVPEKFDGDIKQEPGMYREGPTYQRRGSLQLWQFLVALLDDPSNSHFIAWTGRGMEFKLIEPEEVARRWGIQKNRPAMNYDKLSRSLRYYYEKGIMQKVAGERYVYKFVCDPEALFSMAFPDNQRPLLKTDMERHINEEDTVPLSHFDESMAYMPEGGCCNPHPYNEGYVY
SPIB, sequence (Q01892 whole entry): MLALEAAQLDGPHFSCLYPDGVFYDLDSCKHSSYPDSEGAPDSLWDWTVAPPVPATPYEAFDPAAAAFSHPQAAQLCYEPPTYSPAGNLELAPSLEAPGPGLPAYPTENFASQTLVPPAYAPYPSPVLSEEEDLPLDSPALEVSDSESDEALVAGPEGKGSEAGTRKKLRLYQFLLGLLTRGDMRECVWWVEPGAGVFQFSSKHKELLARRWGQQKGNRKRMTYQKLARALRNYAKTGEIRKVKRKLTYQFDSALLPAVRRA
ELF4, sequence (Q99607 whole entry): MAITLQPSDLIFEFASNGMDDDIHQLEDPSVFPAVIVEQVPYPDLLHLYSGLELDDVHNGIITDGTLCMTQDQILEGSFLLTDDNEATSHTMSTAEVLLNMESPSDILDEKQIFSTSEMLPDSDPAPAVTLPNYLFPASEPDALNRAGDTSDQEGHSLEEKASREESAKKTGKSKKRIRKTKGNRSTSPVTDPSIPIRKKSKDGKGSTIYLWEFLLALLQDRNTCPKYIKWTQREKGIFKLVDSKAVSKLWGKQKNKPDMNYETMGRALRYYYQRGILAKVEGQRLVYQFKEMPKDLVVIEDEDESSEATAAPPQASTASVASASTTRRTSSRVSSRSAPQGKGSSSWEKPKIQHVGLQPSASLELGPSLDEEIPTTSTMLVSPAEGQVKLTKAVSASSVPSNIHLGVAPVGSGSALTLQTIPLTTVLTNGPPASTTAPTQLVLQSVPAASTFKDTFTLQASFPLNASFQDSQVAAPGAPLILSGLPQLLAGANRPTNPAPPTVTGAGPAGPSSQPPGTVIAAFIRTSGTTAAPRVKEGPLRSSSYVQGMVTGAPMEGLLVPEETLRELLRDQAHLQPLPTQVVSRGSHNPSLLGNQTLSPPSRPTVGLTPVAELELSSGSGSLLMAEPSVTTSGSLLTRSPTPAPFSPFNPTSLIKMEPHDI

GCCGCT
binding signal [1]: 1.08 fold enrichment (6-mer frequency, TF over GST control) | binding signal [2]: 1.07 fold enrichment (6-mer frequency, TF over GST control) | binding signal [3]: 1.12 fold enrichment (6-mer frequency, TF over GST control) | binding signal [4]: 1.04 fold enrichment (6-mer frequency, TF over GST control) | binding signal [5]: 1.1 fold enrichment (6-mer frequency, TF over GST control) | binding signal [6]: 1.06 fold enrichment (6-mer frequency, TF over GST control) | binding signal [7]: 1.19 fold enrichment (6-mer frequency, TF over GST control) | binding signal [8]: 1.14 fold enrichment (6-mer frequency, TF over GST control) | binding signal [9]: 1.1 fold enrichment (6-mer frequency, TF over GST control) | binding signal [10]: 1.1 fold enrichment (6-mer frequency, TF over GST control) | binding signal [11]: 1.15 fold enrichment (6-mer frequency, TF over GST control) | binding signal [12]: 1.23 fold enrichment (6-mer frequency, TF over GST control) | binding signal [13]: 1.01 fold enrichment (6-mer frequency, TF over GST control) | binding signal [14]: 1.09 fold enrichment (6-mer frequency, TF over GST control) | binding signal [15]: 1.05 fold enrichment (6-mer frequency, TF over GST control) | binding signal [16]: 1.03 fold enrichment (6-mer frequency, TF over GST control) | binding signal [17]: 1.04 fold enrichment (6-mer frequency, TF over GST control)
